Screening results (PubChem BioAssay)
The list is not random: actives were taken first. Their share in the collection is about 2.3%.
Calb FLC – affects C. albicans growth with fluconazole. C. albicans CaCi-2 (fluconazole-resistant clinical isolate) + fluconazole, Alamar Blue growth, 48 h. growth inhibition, % (concentration not given with the values). 300,000 tested, 0.57% active. AID 1979;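 active = growth inhibition above about 58% in most replicates, limit read from the data, passing the limit was not always enough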;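 also: all wells also contain fluconazole at 8 µg/ml as a sub-toxic cotreatment; 0% = median of DMSO wells and 100% = median of geldanamycin control wells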
Rin1-Abl PPI inh – blocks binding of human Rin1 to Abl; P00519+Q13671; TR-FRET Rin1/Abl binding, biochemical; inhibition, % at 7.35 µM; 360,000 tested, 0.4% active; AID 588664; in the data active = inhibition above about 5%, passing the limit was not always enough
TPT1 inhibitor – inhibitors of Candida albicans tRNA 2'-phosphotransferase TPT1; recombinant caTPT1, FP RNA substrate dephosphorylation; inhibition, % at 5 µM; 300,000 tested, 0.81% active; AID 1962;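 active = inhibition above the mean of all tested compounds plus 3 SD, set per screening campaign, cut at about 24% in these data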;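 also: plate controls were DMSO alone for no effect and ferristatin control at 100 nM for full effect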
IDE act – activators of human insulin-degrading enzyme in cells; P14735; HEK cells, FAbeta-B cleavage, fluorescence polarization; 0% vehicle, 100% cell-free pure enzyme wells; activation, % at 5.96 µM; 340,000 tested, 0.073% active; AID 493087;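 active = activation above the mean of all tested compounds plus 3 SD, set per screening campaign, cut at about 17% in these data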
Target sequence (P14735 whole entry, looked up): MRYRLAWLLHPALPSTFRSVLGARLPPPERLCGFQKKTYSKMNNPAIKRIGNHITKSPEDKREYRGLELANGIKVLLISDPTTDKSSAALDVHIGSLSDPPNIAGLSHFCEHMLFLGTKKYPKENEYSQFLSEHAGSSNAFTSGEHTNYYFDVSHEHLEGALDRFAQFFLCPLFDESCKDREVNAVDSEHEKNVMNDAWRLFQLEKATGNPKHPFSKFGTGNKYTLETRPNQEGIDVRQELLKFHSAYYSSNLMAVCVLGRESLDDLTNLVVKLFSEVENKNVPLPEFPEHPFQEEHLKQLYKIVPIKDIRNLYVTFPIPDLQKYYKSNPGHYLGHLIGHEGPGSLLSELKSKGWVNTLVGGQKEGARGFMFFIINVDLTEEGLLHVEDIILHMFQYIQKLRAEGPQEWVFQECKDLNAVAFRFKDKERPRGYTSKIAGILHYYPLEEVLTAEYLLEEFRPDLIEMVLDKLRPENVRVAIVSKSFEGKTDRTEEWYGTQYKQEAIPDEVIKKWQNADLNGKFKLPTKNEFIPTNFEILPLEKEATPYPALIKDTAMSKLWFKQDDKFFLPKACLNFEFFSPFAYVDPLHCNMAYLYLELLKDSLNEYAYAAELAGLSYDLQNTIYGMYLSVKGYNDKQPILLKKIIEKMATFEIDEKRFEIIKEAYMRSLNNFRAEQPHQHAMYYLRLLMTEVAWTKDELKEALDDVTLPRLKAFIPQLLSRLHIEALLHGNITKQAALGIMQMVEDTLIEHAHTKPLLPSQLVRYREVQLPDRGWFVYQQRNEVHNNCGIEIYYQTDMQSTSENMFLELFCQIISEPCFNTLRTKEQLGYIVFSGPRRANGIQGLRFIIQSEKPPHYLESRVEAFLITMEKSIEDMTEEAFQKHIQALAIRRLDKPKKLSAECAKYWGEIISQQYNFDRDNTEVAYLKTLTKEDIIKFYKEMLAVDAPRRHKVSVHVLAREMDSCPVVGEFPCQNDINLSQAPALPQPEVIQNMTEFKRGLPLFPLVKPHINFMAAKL
IDE cell inh – inhibits human insulin-degrading enzyme in HEK cells; 320,000 tested, 0.41% active; inhibition, % at 5.59 µM; FAbetaB cleavage, fluorescence polarization; P14735;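 active = percent inhibition above the average of all tested compounds plus 3 SD, set per screening campaign, cut at about 16% in these data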;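 also: IDE supplied by intact live HEK cells; FP after avidin binding of uncleaved biotin substrate so inhibition keeps polarization high; 0% = DMSO wells and 100% = 60 µM reference IDE inhibitor Ii1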
Rpn11 block – Rpn11 (human) deubiquitinase inhibition | O00487 | inhibition, % at 20 µM | human 26S proteasome, Ub4-pepOG fluorescence polarization; 20S core pre-blocked with epoxomicin | AID 588493 | 360,000 tested, 0.59% active;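 active = inhibition at 20 µM, scaled to each plate's controls, above about 33%, limit read from the data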
Rin1-Abl confirm – confirmation of inhibitors of human Rin1-Abl interaction | TR-FRET Rin1-Abl binding, purified proteins | 1,300 tested, 49% active | shares compounds with Rin1-Abl PPI inh | AID 602124 | inhibition, % at 7.35 µM
GFP quencher – counter-screen for Rin1-Abl inhibitors: GFP fluorescence quenchers; 1,300 tested, 8.5% active; inhibition, % at 6.75 µM; inhibitors/quenchers counterscreen; shares compounds with Rin1-Abl PPI inh;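 also: ABL1-eGFP fusion protein alone without its partner RIN1-SBP; 0% = protein with vehicle and 100% = wells lacking protein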
GFP quench DR – GFP fluorescence interference dose response; shares compounds with Rin1-Abl PPI inh; GFP fluorescence interference/quenching counterscreen; IC50, µM; 230 tested, under 10 active; call rule not given here;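 also: ABL1-eGFP fusion protein alone without its RIN1 binding partner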
* = called active by the depositor; x = not tested or not shown. Rule as the data show it, unless noted: active = inhibition above about 6.5%; inactive = the rest.

SMILES | Calb FLC | Rin1-Abl PPI inh | TPT1 inhibitor | IDE act | IDE cell inh | Rpn11 block | Rin1-Abl confirm | GFP quencher | others
CC1=NN(c2ccccc2)C(=O)C1N=Nc1ccc(C)cc1 (stereo not drawn) | -4.3 | x | -1.8 | x | 0.8 | x | x | x
COc1ccc(OC)c(C(c2c(C)[nH][nH]c2=O)c2c(C)[nH][nH]c2=O)c1 | -7.8 | 7.9* | 6.2 | 2.3 | -0.9 | -1.1 | -1.1 | 0.5
COc1ccc(Cn2c(=O)[nH]c3cc(C(=O)NC4CCN(Cc5ccccc5)CC4)ccc32)cc1 | 12.5 | 11.9* | -2.3 | -1.3 | -0.5 | -1.7 | 16.1* | -0.8
Cc1cc(/C=C2/C(=N)N3C(c4ccccc4)=CSC3=NC2=O)c(C)n1-c1ccc(Cl)cc1 | x | 0.4 | x | 0.5 | x | -8.0 | x | x
O=C(O)COc1ccc(Cl)cc1C1CCCCC1 | x | 1.6 | x | 0.6 | x | 4.0 | x | x
Cc1ccc(NC(=O)C2CC(=O)N(Cc3ccccc3)C2)nc1 (stereo not drawn) | 1.1 | -1.4 | -2.0 | 6.0 | -9.5 | -7.2 | x | x
C[C@H](CO)N1C[C@H](C)[C@@H](CN(C)S(=O)(=O)c2ccc(F)cc2)Oc2ccc(NC(=O)C3CC3)cc2C1=O | x | 14.1* | x | -3.2 | 1.6 | 1.7 | 14.0* | 0.7
COC(=O)c1ccc(COC(=O)C2CCN(S(=O)(=O)c3ccc(C)c(C)c3)CC2)o1 | 0.2 | 16.4* | -5.1 | 3.6 | 4.5 | 3.7 | 31.4* | -1.5 | GFP quench DR=>67.5
Cc1nc(-c2ccccc2)sc1C(=O)NN | -2.1 | -0.9 | 2.7 | -5.6 | -0.6 | -2.7 | x | x
C[C@@H]1CCCCO[C@@H](CN(C)S(=O)(=O)c2cccs2)[C@@H](C)CN([C@H](C)CO)C(=O)c2cc(NS(=O)(=O)c3ccccc3)ccc2O1 | x | 69.4* | x | x | x | 3.7 | 67.1* | -0.7 | GFP quench DR=>67.6
Cc1ccc(C2N(c3ccc(Cl)cc3)C(=O)N3CCCN23)cc1 (stereo not drawn) | 5.2 | 11.7* | 0.8 | -4.8 | 4.2 | -8.1 | 13.1* | -0.8
CN(Cc1ccc(F)cc1)C(=O)c1ccc(NS(=O)(=O)c2ccccc2)cc1 | -2.7 | 9.5* | 0.2 | 0.9 | -0.2 | 0.3 | 0.8 | -0.1
CC1CCN(C(=O)c2ccc(CNS(=O)(=O)c3ccc(C(C)(C)C)cc3)cc2)CC1 | x | 0.8 | x | -11.8 | 5.1 | 2.3 | x | x
Oc1ccc(/C=N/N2CCCCC2)c(O)c1O | 12.3 | 25.2* | -8.9 | -1.7 | 5.6 | -16.2 | 31.6* | 6.2 | GFP quench DR=>67.6
O=C(O)Cn1cc(CN2CCOCC2)c2ccccc21 | -0.5 | 0.4 | -0.7 | 0.6 | -1.0 | 2.1 | x | x
Cc1ccc(OCCNC(=O)Cn2cnc3c(=O)n(C)c(=O)n(C)c32)cc1C | 8.9 | 10.5* | 1.0 | 0.4 | 3.5 | -4.1 | -0.4 | -3.0
CCN(CC)c1ncnc2c1ncn2[C@H]1CN(Cc2ccncc2)C[C@@H](CO)O1 | x | 7.7* | x | x | x | -2.0 | -3.2 | -0.4
CN(C)c1ncnc2c1ncn2[C@H]1CN(Cc2ccc(Cl)cc2)C[C@@H](CO)O1 | x | 6.9* | x | x | x | -2.7 | 3.3 | -2.8
CC(C)CC(=O)Nc1ccc(C(=O)CN2C(=O)NC3(CCOc4ccccc43)C2=O)cc1 (stereo not drawn) | -0.9 | 0.5 | 1.9 | 6.8 | -0.4 | 4.3 | x | x
C=CCN(CC=C)C(=S)NC(=O)Cc1cccc2ccccc12 | -14.8 | 10.3* | 0.2 | 0.6 | 5.1 | -7.7 | -2.1 | -1.4
COc1ccc(NC(=O)N2CCC(C(=O)c3ccc(F)cc3)CC2)cc1 | -16.8 | 0.0 | -1.4 | -4.1 | 7.9 | 6.5 | x | x
O=C(CCO)c1ccc(O)cc1 | 1.1 | 29.4* | -0.4 | 3.1 | -0.9 | -26.5 | 33.4* | 6.5 | GFP quench DR=>67.4
Cc1c(C(=O)OCC(=O)N2CCN(c3ccccc3)CC2)oc2ccccc12 | x | 0.9 | x | -6.0 | 4.1 | -0.9 | x | x
CCOC(=O)C1=C(C)OC2(O)c3ccccc3C(=O)C12O (stereo not drawn) | -3.7 | 22.3* | 0.8 | x | -5.8 | 14.7 | 36.1* | -0.2 | GFP quench DR=>67.5
COC(=O)c1ccc(CSc2nnc(-c3c[nH]c4ccccc34)n2C)o1 | -1.6 | 25.6* | -1.7 | 6.4 | -2.6 | 6.9 | 31.9* | -0.2 | GFP quench DR=>67.6
SMILES | Calb FLC | Rin1-Abl PPI inh | TPT1 inhibitor | IDE act | IDE cell inh | Rpn11 block | Rin1-Abl confirm | GFP quencher | others
O=C(C[n+]1cccc2ccccc21)c1ccccc1 | -12.3 | -0.4 | 10.6 | -4.3 | 3.0 | x | x | x
COc1cc(O)c(C(C)=O)c(CC(=O)O)c1 | -2.0 | 19.8* | 0.8 | 3.8 | 4.6 | -33.2 | 25.4* | 5.4 | GFP quench DR=>67.5
CCOC(=O)Cc1nnc(NC(=O)C(CC)Sc2nc(C)cc(=O)[nH]2)s1 (stereo not drawn) | -2.1 | 0.9 | -3.3 | -4.0 | -3.5 | 0.5 | x | x
Nc1nnc(SCc2nnc(-c3ccccc3)o2)s1 | 1.4 | -2.9 | -2.0 | -3.3 | 2.6 | -2.5 | x | x
CCOC(=O)c1ccc(CC(=O)c2ccc(O)c(O)c2O)o1 | 4.6 | 13.5* | x | -6.3 | x | -9.1 | 7.3* | 16.1*
O=C(Nc1ccn(CCCN2CCN(Cc3ccc(F)cc3)CC2)c(=O)n1)OCc1ccccc1 | x | 18.8* | x | x | x | 2.2 | 19.5* | -0.5 | GFP quench DR=>67.5
Cc1ccsc1C(=O)OCC(=O)NC1CCCCC1C (stereo not drawn) | x | 0.9 | x | 4.5 | 1.6 | 0.1 | x | x
COC(=O)c1ccc(COC(=O)c2ccc(CO)cc2)o1 | 6.3 | 7.3* | 3.5 | 0.6 | -1.5 | 3.2 | 5.8 | -0.9
CSc1ccc(NC(=O)N2CCC(C(=O)c3ccc(F)cc3)CC2)cc1 | -15.8 | 7.4* | 3.4 | -3.5 | 2.2 | 2.6 | -1.3 | 0.1
COC(=O)c1ccc(CSc2nnc(-c3ccccc3)n2C)o1 | 12.0 | 23.2* | 3.7 | 1.0 | 1.6 | -3.4 | 32.0* | 0.1 | GFP quench DR=>67.5
N#Cc1ccc(NC(=O)Nc2cccc(C#N)c2)cc1 | -5.3 | 8.0* | x | -1.5 | x | 7.4 | -1.3 | -2.7
COc1cc2nc(N3CCN(c4cc(C)ccc4C)CC3)nc(N)c2cc1OC | 12.3 | 3.4 | -4.4 | 3.8 | -1.9 | -5.7 | x | x
O=C(Cn1ncn2nc(-c3ccccc3)cc2c1=O)NCc1ccccn1 | 4.4 | 0.1 | -0.8 | 0.3 | 0.5 | -3.9 | x | x
Cc1cccc(C)c1NC(=O)CN(C)C(=O)CCc1nc2sc3c(c2c(=O)[nH]1)CCCC3 | x | -1.6 | x | 4.3 | 4.1 | 26.7 | x | x
Cc1[nH]n(-c2ccccc2)c(=O)c1C=Nc1ccc(S(=O)(=O)N=C(N)N)cc1 | 5.3 | 0.1 | 0.6 | 2.6 | 7.8 | -8.2 | x | x
Cc1nnc(SCc2nc3sc(C(=O)O)c(C)c3c(=O)[nH]2)s1 | 3.1 | 0.7 | 1.4 | -0.5 | -4.2 | 3.8 | x | x
CNc1ncnc2c1ncn2[C@H]1CN(Cc2ccc(OC)cc2)C[C@@H](CO)O1 | x | 2.6 | x | x | x | 7.0 | x | x
NS(=O)(=O)c1ccc(NC(=O)COc2ncnc3c2cnn3-c2ccccc2)cc1 | 3.1 | 5.5* | 4.2 | -0.7 | 3.2 | 2.9 | 6.1 | 0.0
COc1ccc(O)c(C(c2c(C)[nH][nH]c2=O)c2c(C)[nH][nH]c2=O)c1 | -3.8 | 22.2* | -1.9 | 0.5 | -4.9 | 23.7 | -0.3 | -1.2
